The compounds below were run against Neurogenic locus notch homolog protein 3 (Homo sapiens) (UniProt Q9UM47) (assay: NOTCH3 binders on small-molecule microarray, primary screen, biochemical, 635/667 nm fluorescence (AID 1096)). Settings: NOTCH3 binding, 635 nm fluorescence, higher = more signal.
Sequence of Neurogenic locus notch homolog protein 3 (Homo sapiens) (Q9UM47 whole entry, looked up): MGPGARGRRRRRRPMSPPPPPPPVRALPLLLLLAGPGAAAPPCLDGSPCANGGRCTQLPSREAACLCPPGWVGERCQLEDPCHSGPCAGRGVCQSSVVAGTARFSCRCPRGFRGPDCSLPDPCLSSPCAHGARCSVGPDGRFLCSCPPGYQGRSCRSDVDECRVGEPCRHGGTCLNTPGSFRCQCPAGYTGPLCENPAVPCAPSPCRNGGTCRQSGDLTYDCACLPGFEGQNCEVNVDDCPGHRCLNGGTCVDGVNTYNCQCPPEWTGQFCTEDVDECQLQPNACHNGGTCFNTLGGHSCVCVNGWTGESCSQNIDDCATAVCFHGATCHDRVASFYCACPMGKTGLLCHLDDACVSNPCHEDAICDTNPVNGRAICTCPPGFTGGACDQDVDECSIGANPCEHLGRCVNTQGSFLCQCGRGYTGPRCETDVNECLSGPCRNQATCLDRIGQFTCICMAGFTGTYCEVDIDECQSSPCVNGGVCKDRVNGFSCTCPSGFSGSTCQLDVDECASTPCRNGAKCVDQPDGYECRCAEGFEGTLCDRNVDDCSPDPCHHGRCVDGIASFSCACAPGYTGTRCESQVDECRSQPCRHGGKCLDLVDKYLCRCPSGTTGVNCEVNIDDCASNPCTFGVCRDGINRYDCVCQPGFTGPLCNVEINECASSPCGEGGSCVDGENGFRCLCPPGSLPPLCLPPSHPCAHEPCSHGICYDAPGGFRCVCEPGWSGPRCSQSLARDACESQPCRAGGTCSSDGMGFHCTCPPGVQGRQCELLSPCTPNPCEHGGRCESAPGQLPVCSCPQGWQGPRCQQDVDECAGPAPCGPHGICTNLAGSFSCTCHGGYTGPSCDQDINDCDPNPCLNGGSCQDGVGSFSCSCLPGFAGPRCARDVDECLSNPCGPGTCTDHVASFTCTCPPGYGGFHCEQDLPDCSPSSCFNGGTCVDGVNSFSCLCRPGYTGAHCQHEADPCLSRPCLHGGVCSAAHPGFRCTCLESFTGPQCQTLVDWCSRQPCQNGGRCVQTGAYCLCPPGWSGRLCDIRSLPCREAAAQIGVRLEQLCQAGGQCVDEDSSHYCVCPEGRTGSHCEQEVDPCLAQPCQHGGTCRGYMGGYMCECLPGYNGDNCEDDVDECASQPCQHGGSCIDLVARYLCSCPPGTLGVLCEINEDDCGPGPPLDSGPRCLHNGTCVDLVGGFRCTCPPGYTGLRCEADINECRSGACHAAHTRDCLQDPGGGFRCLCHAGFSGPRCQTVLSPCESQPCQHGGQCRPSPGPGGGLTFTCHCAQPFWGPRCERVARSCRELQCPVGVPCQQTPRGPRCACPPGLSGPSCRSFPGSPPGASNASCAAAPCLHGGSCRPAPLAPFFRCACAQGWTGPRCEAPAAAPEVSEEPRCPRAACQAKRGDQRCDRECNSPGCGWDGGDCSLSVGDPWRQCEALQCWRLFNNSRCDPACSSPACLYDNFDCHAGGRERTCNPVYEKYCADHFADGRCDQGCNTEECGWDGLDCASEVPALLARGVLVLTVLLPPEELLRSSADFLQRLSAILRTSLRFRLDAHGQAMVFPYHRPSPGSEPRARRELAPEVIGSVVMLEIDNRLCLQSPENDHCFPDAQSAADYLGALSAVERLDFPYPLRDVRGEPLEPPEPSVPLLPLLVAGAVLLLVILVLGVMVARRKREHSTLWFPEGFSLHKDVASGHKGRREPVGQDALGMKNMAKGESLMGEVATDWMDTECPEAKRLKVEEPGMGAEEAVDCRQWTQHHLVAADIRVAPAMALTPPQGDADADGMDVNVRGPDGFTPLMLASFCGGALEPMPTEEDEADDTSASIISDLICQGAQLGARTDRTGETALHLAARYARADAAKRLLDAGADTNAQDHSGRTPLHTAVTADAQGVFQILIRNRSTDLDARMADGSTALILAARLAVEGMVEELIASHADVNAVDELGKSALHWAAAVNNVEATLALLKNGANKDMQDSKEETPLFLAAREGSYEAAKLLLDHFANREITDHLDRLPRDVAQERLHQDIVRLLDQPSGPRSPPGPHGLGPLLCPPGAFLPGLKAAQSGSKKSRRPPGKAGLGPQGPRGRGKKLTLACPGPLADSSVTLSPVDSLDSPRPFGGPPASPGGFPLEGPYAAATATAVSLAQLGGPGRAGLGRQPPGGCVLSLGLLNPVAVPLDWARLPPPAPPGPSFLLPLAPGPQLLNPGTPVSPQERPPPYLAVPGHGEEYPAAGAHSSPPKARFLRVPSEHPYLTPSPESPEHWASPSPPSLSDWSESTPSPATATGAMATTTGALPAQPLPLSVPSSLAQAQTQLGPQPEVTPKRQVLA

| Structure (SMILES) | composite z-score |
| --- | --- |
| O=C1c2ccccc2[C@](Cc2ccccc2I)(C(=O)O)[C@H](c2ccc(CO)cc2)N1Cc1ccccc1C(F)(F)F | 0.263 |
| C=CCN1C(=O)[C@@]2(O[C@@H](CCO)[C@H]([Si](C)(C)c3ccc(OC)cc3)[C@H]2C)c2cc(NC(C)=O)ccc21 | 0.725 |
| O=C1O[C@@H](c2ccccc2)[C@@H](c2ccccc2)N2[C@@H](c3ccc(O)cc3)[C@]3(C(=O)Nc4ccccc43)[C@@H](C(=O)NC[C@H](O)c3ccccc3)[C@H]12 | 0.0385 |
| C=C(CCCC)C(=O)CC[C@@H](OC(=O)c1ccccc1-c1ccccc1C(=O)O)c1ccc(CO)o1 | 0.534 |
| COCCOC(=O)N1C(=O)[C@@]2(c3cc(C#CCCO)ccc31)[C@H](c1ccc(O)cc1)N1[C@H](c3ccccc3)[C@H](c3ccccc3)OC(=O)[C@H]1[C@@H]2C(=O)N1CCCCCCC1 | 0.991 |
| O=C(NCC(O)CO)[C@]1(CCS(=O)(=O)c2ccccc2)N=C(c2ccc(OCCCO)cc2)O[C@@H]1c1ccccc1 (stereo not given in full) | -0.256 |
| CC(C)NC(=O)[C@@H]1c2ccccc2C(=O)N(C2CCCCC2)[C@H]1c1ccc(CO)cc1 | 0.108 |
| CCOC(=O)C=Cc1cccc(OC)c1O | -0.125 |
| NC(=O)NCC#Cc1ccc2c(c1)[C@]1(C(=O)N2)[C@H](C(=O)NC[C@H](O)c2ccccc2)[C@H]2C(=O)O[C@H](c3ccccc3)[C@H](c3ccccc3)N2[C@@H]1c1ccccc1OCCO | 0.927 |
| CN1C(=O)C2C(C1=O)C1C=C(c3ccc(CO)cc3)C2C(C2CC2)N1Cc1cc2c(cc1Br)OCO2 (stereo not given) | 1.09 |
